These results are taken from PubChem BioAssay AID651815 (National Center for Advancing Translational Sciences (NCATS), 2012).

Molecules are shown by their SMILES. The campaign covered roughly 2,100 compounds. About 1,100 (52%) were called active. Inconclusive results (about 29%) are left out. So high a share suggests a set chosen from earlier hits. The list shows a part of the results. A number with no mark means an inactive call. The call rests on the fitted dose curve; in most records, active means well fitted inhibition curve with a large enough effect; inconclusive means small, poorly fitted or top-dose-only effect; inactive means no such curve, though single readings can be large or run the other way.
On the % scale 0 is the no-effect control and ±100 the full control effect; potency means the concentration at half of the fitted maximal effect.

For the assay, the target named is DNA dC->dU-editing enzyme APOBEC-3F (Homo sapiens) (UniProt Q8IUX4). As to the kind of experiment: qHTS for inhibitors of Vif-A3F interactions: Cherry picks counterscreen. Further: nearly all actives have a fitted effect of over 65% in size. Particulars: HeLa A3F-eYFP/Vif cells, eYFP fluorescence, 24 h; series mostly up to 46.1 µM; activity, negative = inhibitor: at the top concentration. A digest of the protocol: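 HeLa cells stably expressing A3F-eYFP and Vif, cultured overnight, then treated 24 h at 37 degrees C with compounds at several concentrations; yellow fluorescence (488 nm Ex/500-530 nm Em) imaged on Acumen; MG132 positive control.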
Chain of DNA dC->dU-editing enzyme APOBEC-3F (Homo sapiens) (Q8IUX4 whole entry, looked up): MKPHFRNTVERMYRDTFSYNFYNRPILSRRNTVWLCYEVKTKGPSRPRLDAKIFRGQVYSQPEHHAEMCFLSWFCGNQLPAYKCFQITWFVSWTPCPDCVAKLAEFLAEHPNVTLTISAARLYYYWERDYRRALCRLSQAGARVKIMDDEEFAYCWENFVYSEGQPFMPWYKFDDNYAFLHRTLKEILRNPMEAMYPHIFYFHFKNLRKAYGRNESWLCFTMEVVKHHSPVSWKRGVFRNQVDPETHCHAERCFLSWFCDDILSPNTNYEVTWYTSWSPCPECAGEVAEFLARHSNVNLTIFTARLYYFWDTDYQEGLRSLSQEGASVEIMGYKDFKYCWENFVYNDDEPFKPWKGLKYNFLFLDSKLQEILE
For `O=C1S/C(=C/c2ccc(N3CCOCC3)o2)C(=O)N1Cc1ccc(F)cc1`, the Potency is 5.59 µM (active).
Consider `Cc1cc(C)nc(-n2nc(C)cc2NC(=O)c2ccc(F)cc2F)n1`, for which the “activity, negative = inhibitor” value was -4.7%.
As for `Cc1ccc(C2NC(=O)c3ccccc3N2)s1` (centres undefined), the Potency is 17.7 µM (active).
Still for that read-out and setting: for `CCOc1cc(S(=O)(=O)NCc2ccc(OC)cc2)c(OCC)cc1-n1cnnn1` the value was 12.5 µM (active).
The same measure, in the same setting: for `CCOc1ccc(S(=O)(=O)NCc2ccccn2)cc1NC(=O)c1ccccc1` the value was 3.14 µM (active); for `COc1cc(/C=C2\SC(=S)N(Nc3ncc(C(F)(F)F)cc3Cl)C2=O)ccc1O`, 20.6 µM (active); for `Cc1cc2nc3s/c(=C/c4ccc(-c5ccccc5C(=O)O)o4)c(=O)n3c2cc1C`, 11.6 µM (active).
Regarding `COc1ccc(-n2nnnc2-c2cccc(OC)c2)cc1`, the Potency was 1.25 µM (active).
Same read-out and setting: for `COC(=O)C1CCC(=O)N1C(c1ccc(OC)cc1)c1cc(OC)c(OC)c(OC)c1` (centres undefined) the value was 0.79 µM (active); for `CSc1nc2ccccc2cc1/C=C(\C#N)c1cccc(C)c1`, 11.2 µM (active).
On the same count and under the same terms, to `COc1ccccc1Nc1nnc(SCC2CCCCO2)s1` (centres undefined) belongs 14 µM (active); to `COc1cccc(N2CCN(Cc3nc4scc(-c5ccccc5)c4c(=O)[nH]3)CC2)c1`, 9.94 µM (active).
Still for that read-out and setting: to `C[C@]12CCC[C@H](O1)c1c(cc3c(c1O)C(=O)c1c(O)cc(O)cc1C3=O)O2` belongs 20.6 µM (active).
With `CN1C(=O)/C(=C/c2ccccc2OCc2ccc(F)cc2)N(C)C1=S`, the “activity, negative = inhibitor” value is -14.7%.
`O=C1NC(=Nc2ccc(O)cc2)S/C1=C/c1ccco1`: the Potency is 12.5 µM (active).
For the molecule `CN(CC(=O)Nc1ccc(Cl)c(C(F)(F)F)c1)C(=O)c1ccc(S(=O)(=O)N2CCOCC2)cc1`, the Potency is 4.44 µM (active).
On to `CCOC(=O)N1CCC(Nc2nc3ccccc3nc2NS(=O)(=O)c2ccc(Cl)cc2)CC1`, for which the Potency is 23.1 µM (active).
Consider `COc1ccc(N=Cc2sc(O)c3ccccc23)cc1`, for which the Potency was 15.8 µM (active).
As to `CC(Nc1oc(-c2ccc(COc3ccccc3)o2)nc1C#N)c1ccccc1` (centres undefined), the “activity, negative = inhibitor” value was -27.6%.
Still for that read-out and setting: to `N#Cc1cc2ccccc2nc1SCC(=O)Nc1ccccc1N1CCOCC1` belongs -24.1%.
As for `O=[N+]([O-])c1ccc(-c2ccc(/C=N/Nc3nc(NCc4ccccc4)nc(N4CCOCC4)n3)o2)cc1`, the Potency is 18.4 µM (active).
Turning to `COc1ccc(N2C(=O)CC(Sc3nc(C)c4c(n3)CCCC4)C2=O)cc1` (centres undefined), the Potency is 15.8 µM (active).
Still for that read-out and setting: for `CCN(CC)c1ccc(/C=N/N=C(N)N)c(O)c1` the value was 4.44 µM (active); for `Cc1ccc(C)c(NC(=O)Cn2cc(S(=O)(=O)Cc3cccc(Cl)c3)c3ccccc32)c1`, 6.51 µM (active); for `CCN(CC)CCCNc1ccc2ncn3c4ccc(O)cc4c(=O)c1c23`, 20.6 µM (active).
On the same count and under the same terms, for `Nc1c(C(=O)Nc2ccc(S(=O)(=O)N3CCCC3)cc2)sc2nc3cc4c(cc3cc12)CCC4` the value was 14.6 µM (active).
Consider `Cc1ccc(/C(C#N)=C\c2ccc(N3CCOCC3)o2)cc1`, for which the Potency is 15.8 µM (active).
Still for that read-out and setting: to `COc1cc2cc(-c3ccc(OC)c(OC)c3C)nc(N)c2cc1OC` belongs 1.77 µM (active); to `Cc1ccc(S(=O)(=O)Nc2cc(-c3nn(C)c(=O)c4ccccc34)ccc2N2CCOCC2)cc1`, 12.5 µM (active).
Still for that read-out and setting: to `CC(=O)c1cc(NC(=O)c2ccc(C)cc2)c(=O)oc1/C=C/N(C)C` belongs 11.6 µM (active).
Still for that read-out and setting: to `CCCCn1c(N)c(N(CC(C)C)C(=O)Cc2ccc(S(=O)(=O)N3CCOCC3)s2)c(=O)[nH]c1=O` belongs 16.4 µM (active).
Take `Cc1ccc(CNC(=O)c2cccc(Nc3nc4ccccc4n4nnnc34)c2)cc1`: the Potency was 20.6 µM (active).
Still for that read-out and setting: to `CC(=O)c1ccc2cccc3c2c1N=CN3C` belongs 12.5 µM (active); to `O=C1N/C(=C\c2ccccc2)c2ccccc21`, 1.58 µM (active); to `CC(C)n1cc(/C=C/c2cc[n+](C)cc2)c2ccccc21`, 0.0559 µM (active).
In the case of `CN(C)C(=O)c1cccc(-c2cnc3c(NC=O)cc(-c4ccccc4F)cn23)c1`, the “activity, negative = inhibitor” value is 1.13% [at 36.9 µM].
Still for that read-out and setting: to `NC(=S)N/N=C/c1ccccc1OC(=O)/C=C/c1ccccc1` belongs 6.59%.
In the case of `O=C(NCc1cccs1)C1CCN(c2ccc(S(=O)(=O)N3CCOCC3)cc2Cl)CC1`, the Potency was 2.8 µM (active).
Still for that read-out and setting: to `CCN(CC)C(=O)Cn1c(C)c(/C=C/c2cc[n+](C)cc2)c2ccccc21` belongs 7.9 µM (active).
The same measure, in the same setting: to `Cc1ccc(C(=O)c2cc([N+](=O)[O-])ccc2N2CCOCC2)cc1C` belongs 1.77 µM (active).
Still for that read-out and setting: to `Cc1ccc2nc(SCC(=O)Nc3ccc4sc(C)nc4c3)c(C#N)cc2c1` belongs 16.4 µM (active); to `CC(C)CC[n+]1ccccc1/C=C/c1ccc(N(C)C)cc1`, 18.4 µM (active).
Regarding `COc1cc(/C=C(/C#N)c2nc3ccccc3[nH]2)ccc1OC(=O)c1ccco1`, the “activity, negative = inhibitor” value is 32.9% [at 36.9 µM].
Consider `CC(=O)c1c(C)[nH]c(C(=O)Nc2ccc(Cl)cc2F)c1C`, for which the “activity, negative = inhibitor” value is -0.176%.
For `CN(C)c1ccc(/C=C/c2ccnc3cc(Cl)ccc23)cc1`, the Potency is 2.91 µM (active).
With `CCC(=C/c1sc2ccc3ccccc3c2[n+]1C)/C=C1\Sc2ccc3ccccc3c2N1C`, the “activity, negative = inhibitor” value is -5.46%.
As to `COc1ccc(OC)c(Nc2nc(-c3ccncc3)nc3ccccc23)c1`, the “activity, negative = inhibitor” value was -24.7% [at 36.9 µM].
`CN(C)c1ccc(/C=C/c2cc(/C=C/c3ccc(N(C)C)cc3)c3ccccc3n2)cc1`: the Potency is 5.17 µM (active).
The same measure, in the same setting: to `O=C(Nc1cc(Cl)ccc1-n1cncn1)c1ccc([N+](=O)[O-])s1` belongs 14 µM (active); to `CCn1cc(/C=C/c2cc[n+](C)cc2)c2ccccc21`, 0.0498 µM (active).
In the case of `Cc1cccc(C(=O)NC(=S)N2CCc3ccccc3C2)c1`, the “activity, negative = inhibitor” value was 1.57%.
Still for that read-out and setting: to `CCCCN(C(=O)c1ccc([N+](=O)[O-])s1)c1c(N)n(CCCC)c(=O)[nH]c1=O` belongs -5.21%.
As to `COc1ccc(/C=N/NC(=O)c2ccccc2Cl)cc1CSc1nc2ccccc2s1`, the Potency was 4.44 µM (active).
On the same count and under the same terms, for `COc1ccc(Nc2nc3cc(C)ccc3cc2C#N)cc1` the value was 14.6 µM (active).
With `COc1ccc(N=Cc2c(O)c3ccccc3n2C(C)=O)cc1`, the Potency is 16.4 µM (active).
Same read-out and setting: for `Cc1ccc2c(c1)Sc1c(ccc3ccccc13)N2` the value was 16.4 µM (active); for `C=C1C(=O)O[C@H]2C1CC[C@@](C)(O)C13C=CC(C)(C21)C1(C3)C(=O)O[C@@H]2C3C(C)=CCC3[C@](C)(O)C[C@H](OC(C)=O)C21` (some centres undefined), 17.7 µM (active); for `N#CCSc1ccccc1NC(=O)CN1C(=O)C2CC=CCC2C1=O` (centres undefined), 14 µM (active).
Same read-out and setting: to `O=C(NCc1ccc2c(c1)OCO2)c1cc([N+](=O)[O-])ccc1N1CCCCC1` belongs 1.58 µM (active).
